Hits are enriched below; roughly 10% of the tested compounds scored in any of these assays.
HEK293 tox – HEK 293 cell cytotoxicity | HEK 293 viability, ATP luminescence (CellTiter-Glo), 48-72 h | Potency, µM (series often up to 115 µM), most hits filed as inhibitors | 6.6% of 94,000 active; note: nearly all actives have a fitted effect of over 60% in size
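HEK 293 cells seeded at 250 cells/well were exposed to compound for 48 or 72 hr at 37 degree Celsius. Viability taken as ATP content by CellTiter-Glo luminescence.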
FLuc inh – blocks purified firefly luciferase enzyme activity; purified P. pyralis luciferase, luminescence, biochemical; Potency, µM (titrated, usually from 115 µM), actives largely listed as inhibitors; 2.5% of 76,000 active; AID 1347043; note: nearly all actives have a fitted effect of over 65% in size
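Biochemical qHTS: compound (6-point titration) added to 10uM D-luciferin plus 10uM ATP in Tris acetate pH 7.5 buffer with Mg, Tween-20 and BSA, then purified enzyme at 10nM; light output imaged.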
3T3 cytotox – NIH 3T3 cell cytotoxicity; 4.3% of 94,000 active; Potency, µM (top dose mostly 96.7 µM), usual class: inhibitors; NIH 3T3 viability, CellTiter-Glo ATP luminescence, 48-72 h; note: nearly all actives have a fitted effect of over 55% in size
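Cytotoxicity was measured by CellTiter-Glo ATP luminescence after 48 or 72 h compound exposure at 37 °C. Mouse NIH 3T3 fibroblasts were seeded at 400 cells/well and dosed by 23 nL pin transfer.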
GPT2 inhibitor – GPT2 alanine aminotransferase inhibition | Q8TD30 | Recombinant GPT2, coupled pyruvate oxidase/HRP Amplex Red fluorescence | Potency, µM (titrated, usually from 57.7 µM), most hits filed as inhibitors | 0.25% of 100,000 active | AID 1671188; note: nearly all actives have a fitted effect of over 60% in size
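Fluorescence of coupled pyruvate oxidase/HRP/Amplex Red system (50uM Amplex, 30 min, dark) reports pyruvate formed by GPT2. Enzyme reaction: 10ng/uL GPT2, 2mM L-alanine, 250uM a-KG, 30 min room temperature, pH 7.5; 50uM AOA control.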
hNpr1 antagonist – human Npr1 receptor antagonism. HEK293 hNpr1 GloSensor cGMP, ANP-stimulated luminescence. Potency, µM (highest dose often 46.3 µM), most hits filed as inhibitors. 1.6% of 76,000 active. AID 1347048; calls by dose curve; note: nearly all actives have a fitted effect of over 60% in size
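Compound pre-incubated 30 min at room temperature on GloSensor-loaded HEK293 cells stably carrying hNpr1 and the pGS-40F cGMP biosensor. Stimulation uses hNppA at 0.1 nM final; luminescence is taken at baseline and 20 min post-agonist.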
A number is an active result; i = inactive; ? = inconclusive; nt = no result given. Unless noted, calls come from the whole dose curve; as a rule, active = well fitted curve in the direction sought with a large enough effect; inconclusive = small, poorly fitted or top-dose-only effect, or another doubt; inactive = no such curve, though single readings can be large; an effect the other way counts as inactive or inconclusive.

SMILES | HEK293 tox | FLuc inh | 3T3 cytotox | GPT2 inhibitor | hNpr1 antagonist
C[S+](=O)([O-])CCn1ncc2cc(OCC3CCN(c4ncccn4)CC3)ccc21 | ? | 45µM | i | i | ?
O=C(NCc1ccc(F)cc1)c1ccc(N2CC3CC(C2)[C@H]2CCCC(=O)N2C3)nc1 (stereo not given in full) | i | i | ? | i | i
Cc1ccc(NC(=O)CN2C(=O)NC3(CCS(=O)(=O)CC3)C2=O)cc1C | i | i | i | i | i
COc1ccc(S(=O)(=O)N[C@H]2[C@H](O)[C@H](O)C[C@@H]2c2ccccc2C)cc1 | i | i | i | i | i
CC[C@@]1(O)C[C@H](O[C@H]2C[C@H](N(C)C)[C@H](O[C@H]3C[C@H](O)[C@H](O[C@H]4CCC(=O)[C@H](C)O4)[C@H](C)O3)[C@H](C)O2)c2c(cc3c(c2O)C(=O)c2c(O)cccc2C3=O)[C@@H]1C(=O)OC | nt | nt | nt | i | nt
CO[C@H]1C(=O)N(C(C)C)[C@H]1C1CCN(C(=O)Cn2ccnc2)CC1 | i | i | i | i | i
Cc1c(-c2ccccc2F)[nH]c2ccc(CNC(=O)C3CCNC3)cc12 (stereo not given) | ? | 20µM | ? | i | i
CN1CCC(OC2CCN(C(=O)c3cc(F)cc(F)c3)CC2)CC1 | i | i | i | i | i
Cc1csc2c(NCCC3CN(c4cnn(C)c(=O)c4)CCO3)ncnc12 (stereo not given) | ? | ? | ? | i | ?
Cc1ccc(C2Cn3nnc(C(=O)N4CCC(C(=O)NCC5CC5)CC4)c3CO2)cc1 (stereo not given) | i | 25µM | i | i | i
CCc1cccc(NC(=O)[C@@H]2CN(S(C)(=O)=O)C[C@H]2c2ccncc2)c1 | i | i | i | i | i
Cc1ccc(CNC(=O)N2CCCC(Cc3noc(-c4ccccc4)n3)C2)cc1 (stereo not given) | 28.2µM | i | 25.1µM | i | i
O=C(NCc1cccc(F)c1)C1CCCN(c2nccc(Nc3ccccc3F)n2)C1 (stereo not given) | ? | nt | 28.2µM | i | nt
CCn1cc(-c2nc3cc(S(=O)(=O)N4CCCC4)ccc3n2C)c(C)n1 | i | i | i | i | i
O=C(Nc1ccc(Cl)cc1)N1CCc2nc(C3CC3)nc(-c3ccc(Cl)cc3)c2C1 | 28µM | i | ? | i | i
Cc1noc([C@H]2CCN(Cc3cccnc3)C[C@H]2NC(=O)C2CC2)n1 | i | i | ? | i | i
Cc1cc(C)cc(NC(=O)Cn2c(-c3ccccc3)nc(C)c(CCO)c2=O)c1 | 32µM | i | ? | i | i
CC(=O)N1CCC(NC[C@@H]2C=C(C)[C@H](Cc3nc4ccc(Cl)cc4[nH]3)C[C@H]2C(C)C)CC1 | i | i | i | i | i
COc1ccc(Nc2ccnc(N3CCC(N[S+](=O)([O-])c4cccc(C(F)(F)F)c4)CC3)n2)cc1 | 22µM | nt | 18µM | i | nt
COCc1ccc2c(c1)c(OC(C)(C)C(=O)NC1CCOCC1)nn2Cc1ccccc1 | ? | i | ? | i | i
COc1ccc(NC(=O)Cn2c(-c3ccccc3)nc(C)c(CCO)c2=O)cc1OC | ? | i | ? | i | i
CN1Cc2c(cc(N3CCOCC3)nc2-c2cnn(C)c2)C1=O | ? | i | 25µM | i | i
Cc1ccc(Cl)cc1-n1nc(-c2c(C)nc3scc(CC(=O)N4CCOCC4)n3c2=O)cc1C | i | i | i | i | i
COc1ccc(C(=O)Nc2ccc([C@H]3OCC(=O)N(C)[C@@H]3CO)cc2)cc1 | i | 71µM | i | i | i
Cc1cc(=O)n(CC(=O)NCc2ccc(F)cc2)c(N2CCc3ccccc3C2)n1 | 45µM | i | ? | i | i
SMILES | HEK293 tox | FLuc inh | 3T3 cytotox | GPT2 inhibitor | hNpr1 antagonist
COCC(=O)Nc1ccc(-c2noc([C@@H]3CCCN3Cc3cc4ccccc4o3)n2)cn1 | 70.8µM | i | ? | i | i
CC1=C(C(=O)Nc2ccccc2)C(c2cc(C)ccc2C)N2C(CC(=O)NC(C)C)=CSC2=N1 (stereo not given) | 40µM | i | ? | i | i
Cn1ncc2c(C(=O)Nc3cccc(Cl)c3)cc(-c3ccccc3F)nc21 | ? | nt | i | nt | nt
O=C(NCc1cccc(Cl)c1)c1noc(-c2ccc(F)cc2)n1 | ? | i | 25.1µM | i | i
CN(c1ccccc1)c1ccc2nnc(-c3ccccn3)n2n1 | ? | ? | ? | i | i
Cn1ncc2c(C(=O)NCc3cccc(Cl)c3)cc(-c3ccccc3)nc21 | i | nt | i | i | nt
Cc1cccc(OCC2(CNCc3cccnc3)C[C@@H](O)[C@@H](O)C2)n1 (stereo not given in full) | ? | i | i | i | i
O=c1c2nc(Nc3ccc(C(F)(F)F)cc3)ccc2ncn1C1CC1 | ? | 63.1µM | ? | ? | i
CC1=C[C@@H](CNC(=O)c2ccccc2)[C@H](C(C)C)C[C@H]1Cc1nc2ccccc2n1C | 25µM | i | 32µM | i | ?
